In all, about 310,000 compounds went through this assay and about 18,000 (5.8%) were called active. Inconclusive results (about 22%) are left out. Shown is part of a subset that was picked to be rich in actives. A number with no mark means an inactive call. Calls come from the whole dose curve; as a rule, active = well fitted inhibition curve with a large enough effect; inconclusive = small, poorly fitted or top-dose-only effect, or another doubt; inactive = no such curve, though single readings can be large or run the other way.
% is set by controls: 0 for no effect and ±100 for the full control effect; potency is the fitted concentration of half-maximal effect.

The assay is described as follows: Primary qHTS for delayed death inhibitors of the malarial parasite plastid, 48 hour incubation. To be noted: P. falciparum luciferase growth in erythrocytes; series mostly up to 28.7 µM; activity change, negative = inhibition: at the top concentration. The gist of the method:
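Luciferase-expressing P. falciparum in infected erythrocytes (2% hematocrit, 0.1% parasitemia final) in RPMI 1640/0.5% Albumax were exposed to compound for 48 hours at 37 C, 5% CO2; growth read as luminescence.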
In the case of `Cc1ccc(NC(=O)CN2CCC3(O)CCCCC3C2c2ccc3c(c2)OCO3)c(C)c1` (stereo not drawn), the Potency is 10.4 µM (active). Take `CCC(=O)c1ccc(OCC(=O)Nc2ccc3nc(C)sc3c2)cc1`: the “activity change, negative = inhibition” value is 57.5%.

As to `CC(=O)c1ccc(N2CCN(CC(O)c3ccccc3)CC2)cc1` (stereo not drawn), the “activity change, negative = inhibition” value is 16.4%. Take `CCOc1ccc(NC(=O)CCC(=O)N/N=C/c2ccc([N+](=O)[O-])s2)cc1`: the Potency is 11.7 µM (active). On to `O=C(Nc1ccc(CN2CCOCC2)cc1)c1cc(Cl)ccc1Cl`, for which the “activity change, negative = inhibition” value is -23.4%.

As to `Oc1ccccc1C1=NN(c2ccccc2)C(c2ccccc2)C1` (stereo not drawn), the Potency is 1.31 µM (active).

For the compound `COc1ccc(-n2nc(C(=O)NCC(=O)N3CCN(c4ccccc4OC)CC3)c3ccccc3c2=O)c(OC)c1`, the Potency was 1.04 µM (active). Turning to `COc1cccc(-n2c(N)cc(=O)nc2SCC(=O)Nc2cc(C)on2)c1`, the “activity change, negative = inhibition” value is -20%. On the same count and under the same terms, the figure for `c1ccc(NCc2cccc3ccccc23)nc1` is 5.25%. As to `O=S(=O)(c1cccs1)N1CCN(Cc2ccccc2)CC1`, the “activity change, negative = inhibition” value is 9.26%. As to `Cc1cc(NC(=O)CCC(=O)N(CC(=O)NC2CCCC2)c2ccc(F)cc2)no1`, the “activity change, negative = inhibition” value was -1.77%. Take `COc1cc(CC(=O)N2CCC(n3nccc3NC(=O)C3CC3)CC2)cc(OC)c1OC`: the “activity change, negative = inhibition” value was 41.4%. With `COCC1CCN(C(=O)C2CCC(=O)N(CC3CCCCC3)C2)CC1` (stereo not drawn), the “activity change, negative = inhibition” value is 3.07%. Still for that read-out and setting: the figure for `COc1ccc(NC2CCCN(C(=O)c3ccncc3)C2)cc1` (stereo not drawn) is -18.3%. With `COc1cccc(C(=O)Nc2ccc(N3CCCC3)cc2)c1`, the “activity change, negative = inhibition” value is 73.1%. For the compound `CCOC(=O)c1sc2nc(SC)nc(-c3ccccc3)c2c1N`, the “activity change, negative = inhibition” value was 10.1%. On to `CC1(C)Cc2c(cnn2-c2cccc(F)c2)C(NC(=O)c2cc[n+]([O-])cc2)C1` (stereo not drawn), for which the “activity change, negative = inhibition” value was 5.83%.

`COCc1cc(C)n(CC(=O)NCC2CCCO2)c(=O)c1C#N` (stereo not drawn): the “activity change, negative = inhibition” value is 2.53%. As to `C/C=C/C(=O)OCc1csc(CC(=O)Nc2ccccc2C)n1`, the “activity change, negative = inhibition” value is 24.7%.

For the compound `N#Cc1c(-c2ccccc2)c(-c2ccccc2)n[nH]c1=O`, the “activity change, negative = inhibition” value was -11.1%. `Cc1ccc(S(=O)(=O)N(C)C)cc1NC(=O)COC(=O)/C=C/c1cccs1`: the “activity change, negative = inhibition” value is 7.2%. As for `CC(=O)c1ccc(Oc2cc(C)nc(-n3nc(C)cc3C)n2)cc1`, the Potency is 11.7 µM (active). On to `CC(=O)c1ccc(NC(=O)C2CCCN2S(=O)(=O)c2cccs2)cc1` (stereo not drawn), for which the “activity change, negative = inhibition” value is -16.3%. As for `CNC(=O)c1ccsc1NC(=O)c1ccc(S(=O)(=O)N2CCOCC2)cc1`, the “activity change, negative = inhibition” value was -5.56%.

For `CCOc1ccc(NC(=S)N2CCC(N(C)CC3CCCO3)CC2)cc1` (stereo not drawn), the “activity change, negative = inhibition” value was 15%. On the same count and under the same terms, the figure for `CCC(CC)C(=O)Nc1c2c(nn1-c1ccc(C)cc1)CS(=O)(=O)C2` is 0.949%.

With `COc1ccc(NC(=O)CCCNC(=O)Cn2cnc3sc4c(c3c2=O)CCCC4)cc1OC`, the “activity change, negative = inhibition” value was -4.7%. For the compound `O=C(NCc1ccco1)c1cccn2c(=O)c3c4c(sc3nc12)CCCC4`, the “activity change, negative = inhibition” value is -1.75%. `c1ccc(-c2cn3cccnc3n2)cc1`: the “activity change, negative = inhibition” value was 46%.

For `COc1cc2[nH]c(=O)n(CCC(=O)NC3CCN(Cc4ccccc4)CC3)c(=O)c2cc1OC`, the “activity change, negative = inhibition” value was 21.7%.

As to `Cc1cccc2cc(CN(Cc3cccs3)C(c3nnnn3C3CCCC3)C(C)C)c(=O)[nH]c12` (stereo not drawn), the Potency is 2.62 µM (active). On to `CC(C)N(Cc1nnc(-c2ccccc2Br)o1)C(=O)c1cc(Cl)nc2ccccc12`, for which the Potency is 9.28 µM (active). As for `CC1CCN(c2nc3c(c(=O)[nH]c(=O)n3C)n2CCCc2ccccc2)CC1`, the Potency is 11.7 µM (active).

For `CC(C)c1ccc(/C=C2\NC(=O)NC2=O)cc1`, the “activity change, negative = inhibition” value is 34.2%. For `CC(Cc1ccccc1)NCCC(c1ccccc1)c1ccccc1` (stereo not drawn), the Potency is 10.4 µM (active). With `COc1ccc(Nc2ncnc3sc(C)cc23)cc1`, the “activity change, negative = inhibition” value was 28.5%. Take `O=C(c1cc(COc2cccc(C(F)(F)F)c2)on1)N1CCSCC1`: the “activity change, negative = inhibition” value was 5.36%.

Turning to `CC(=O)Nc1ccc(NC(=O)CC2CCCC2)cc1`, the “activity change, negative = inhibition” value is 36%. As for `COc1ccc(/C=N/S(=O)(=O)c2ccccc2)cc1OC`, the “activity change, negative = inhibition” value is -9.68%. Turning to `COC(=O)COc1ccc(S(=O)(=O)N2CCOCC2)cc1`, the “activity change, negative = inhibition” value was 6.25%. `Cc1nn(C)c(Cl)c1CN1CCC(Oc2ccc(C(=O)N3CCCC3)cc2)CC1`: the “activity change, negative = inhibition” value is -15.3%. Take `Cc1ccc(OC(=O)c2cncc(Br)c2)c(C)c1`: the “activity change, negative = inhibition” value was -5.17%. The same measure, in the same setting: under `Cc1ccc(S(=O)(=O)N2CCCC(C(=O)N3CCN(C)CC3)C2)cc1` (stereo not drawn) stands 16.6%. On to `COc1ccc(C(=O)Nc2ccccc2C(=O)NCc2ccco2)cc1`, for which the “activity change, negative = inhibition” value was -8.26%. The same measure, in the same setting: under `COc1ccc(CCN2C(=O)C(C)=C(C)C2=O)cc1OC` stands 11%. As to `Oc1c(CN2CCN(c3ccc(F)cc3)CC2)cc(Cl)c2cccnc12`, the Potency was 1.85 µM (active). `CCn1c(=O)c2ccccc2n(CC(=O)N2CCCc3ccccc32)c1=O`: the “activity change, negative = inhibition” value was -13.9%.

`CCN(CC)c1ccc(/C=N/Nc2nc(C)cc(C)n2)c(O)c1`: the Potency was 7.38 µM (active). As to `CC1CC(C)CN(C(=O)COC(=O)c2ccc3ncsc3c2)C1` (stereo not drawn), the “activity change, negative = inhibition” value is 9.65%.

Regarding `COc1ccc(CC(=O)OC(C)C(=O)Nc2ccc(S(N)(=O)=O)cc2)cc1` (stereo not drawn), the “activity change, negative = inhibition” value is 6%.

For `COc1ccccc1CNC(=O)c1ccc(CS(=O)(=O)c2ccccc2)o1`, the “activity change, negative = inhibition” value is -13.2%. In the case of `Cc1cc(C(=O)NC2CCN(Cc3ccccc3)CC2)n[nH]1`, the “activity change, negative = inhibition” value was 9.09%.

Take `Cc1ccccc1C(=O)NC(=S)Nc1ccc(N2CCN(C(=O)c3ccccc3)CC2)cc1`: the “activity change, negative = inhibition” value is -9.42%.

These data come from PubChem BioAssay AID504832 (National Center for Advancing Translational Sciences (NCATS), 2011).
